# Reference: PubChem BioAssay AID1259422 (The Scripps Research Institute Molecular Screening Center, 2018)
# Among all 640,000 compounds or so, about 9,300 (1.5%) were called active. This is one part of a sample in which actives are shown more often than they occur. Rule as the data show it: active = inhibition above about 32%; inactive = the rest.
# Assay: TEAD-YAP interaction inhibition, primary screen, TEAD-YAP interaction inhibitor project, luminescence, HEK-TIYL cells (AID 1259422);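 also: 0% = median of test compound wells and 100% = reference inhibitor wells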
# Settings: TEAD-Gal4/YAP UAS-luciferase luminescence, at 9.12 µM, stronger effect = higher value
row,SMILES,inhibition
1,CC(C)OCCCNc1c(-c2ccc(C(C)C)cc2)c(=O)c1=O,42.2% (active)
2,CCCCC(=O)NC(c1ccc(OC)cc1)c1cc([N+](=O)[O-])c2cccnc2c1O (stereo not drawn),7.56% (inactive)
3,CN(C)c1nc(N)nc(CSc2nnnn2-c2cccc3ccccc23)n1,35.1% (active)
4,O=C(O)c1nnn(-c2ccccc2)c1C(=O)O,5.21% (inactive)
5,COC(=O)NCC(C)OC(=O)Nc1ccc(C)cc1 (stereo not drawn),-12.2% (inactive)
6,CCN1C(=O)/C(=C\c2cc(C)n(-c3ccccc3)c2C)C(C(=O)OC)=C1C,36.6% (active)
7,N#Cc1cc(-c2ccnc(Nc3ccc(-n4cnc(-c5ccccn5)n4)cc3)n2)cc(N2CCOCC2)c1,43.5% (active)
8,COc1cc(NC(=O)c2sc3[nH]c(=O)c(C(=O)O)cc3c2N)c(OC)cc1Cl,-5.84% (inactive)
9,CC(C)N(CC(=O)N1c2ccccc2CC1C)Cc1ccccc1 (stereo not drawn),-1.32% (inactive)
10,O=C(CN1C(=O)c2ccccc2S1(=O)=O)N1CCc2ccccc21,73.9% (active)
11,NS(=O)(=O)c1ccc(CCNC(=S)Nc2ccccc2F)cc1,0.39% (inactive)
12,Cc1nc(N2CCN(c3ccccn3)CC2)c2c(C)c(C(=O)NCCN3CCOCC3)sc2n1,14.5% (inactive)
13,CC1=NN(c2ccccc2)C(=O)C1Cl (stereo not drawn),17% (inactive)
14,O=C(NCCOc1ccccc1)c1ccc2nc(NCCN3CCOCC3)sc2c1,-44.4% (inactive)
15,O=C(CCCn1nnc(-c2ccccc2F)n1)c1ccc(O)cc1,-5.05% (inactive)
16,C=C(C)C1C=C(C)/C(=N/NC(=O)c2ccc(N3CCCC3=O)cc2)CC1 (stereo not drawn),0.92% (inactive)
17,O=C1CCC(=O)N1CC(=O)N(Cc1ccccn1)c1nc2ccccc2s1,18.1% (inactive)
18,CCOC(=O)C1(Cc2cccc(F)c2)CCN(CCO)CC1,2.96% (inactive)
19,Brc1ccc(N=c2oc3ccccc3cc2-c2nc3ccccc3[nH]2)cc1,-86.1% (inactive)
20,Cc1cc(NC(=O)c2c(F)cccc2Cl)ccc1N1CCCCC1=O,-2.91% (inactive)
21,COc1cccc(Nc2nc(-c3cc4cccc(OC)c4oc3=O)cs2)c1,-12.4% (inactive)
22,CCOC(=O)c1c(NC(=O)CSc2nnc(CNC(=O)c3cc(OC)cc(OC)c3)n2-c2cccc(C)c2)sc2c1CCCC2,3.65% (inactive)
23,CC(=O)C1=C(O)C(=O)N(c2ccc(C(=O)O)c(O)c2)C1c1ccccc1 (stereo not drawn),1.91% (inactive)
24,O=C(Nc1ccc(N2CCC(N3CCN(CCO)CC3)CC2)cc1)c1cccc(Cl)c1,-1.49% (inactive)

row,SMILES,inhibition
1,COc1ccccc1NC(=O)NC(CC(=O)O)c1ccc(C)cc1 (stereo not drawn),3.42% (inactive)
2,O=C(Cc1ccc(Cl)c(Cl)c1)N1CCC(O)(c2ccccn2)CC1,0.43% (inactive)
3,COc1ccc(-c2cn3ccc(C)cc3n2)cc1F,78.7% (active)
4,CC(=O)N1CCC(N(C(=O)C2CC2)c2ccc3c(c2)CCN3C(C)=O)CC1,46.4% (active)
5,O=c1cc(-c2ccccc2)nc(NNc2ccccc2)[nH]1,2.03% (inactive)
6,CCOC(=O)N1CCc2c(sc(NC(=O)CCSc3ccccc3)c2C#N)C1,44.1% (active)
7,Nc1nnc(SCC(=O)NC2CCCc3ccccc32)s1 (stereo not drawn),0.12% (inactive)
8,CCCCC(=O)NC(c1ccco1)c1ccc2cccnc2c1O (stereo not drawn),26.7% (inactive)
9,Cc1occc1C(=O)Nc1cccc(O)c1,37.5% (active)
10,Cc1csc(NC(=O)c2ccc(I)cc2)n1,-17.9% (inactive)
11,Cc1ncc(-c2ccncn2)c(-c2ccc(C(F)(F)F)nc2)n1,6.09% (inactive)
12,O=C1Cc2cc(Nc3cc(Nc4ccccn4)c(C(F)(F)F)cn3)ccc2N1,22.7% (inactive)
13,CCc1ccccc1NC(=O)NCCNc1cc(-n2nc(C)cc2C)nc(C)n1,-1.06% (inactive)
14,NC(=O)C1(N2CCCCC2)CCN(C(=O)Nc2ccc(Cl)cc2)CC1,3.68% (inactive)
15,COc1cc2cc(C)c3nnc(SCC(=O)NC(C)(C)C)n3c2cc1OC,-7.33% (inactive)
16,COC(=O)c1cnc(N(C)C2CCCCC2)c2ccccc12,6.67% (inactive)
17,C=CCn1c(C)cc(C2=NNC(=NCC)SC2)c1C,99.6% (active)
18,COC(=O)c1c(C)[nH]c(C(=O)/C(C#N)=C/c2cccnc2)c1C,-3.19% (inactive)
19,CCOC(=O)c1ccc(NC(=O)COc2c(Br)cc(C=O)cc2OC)cc1,-2.35% (inactive)
20,O=C(c1ccco1)N1CCN(c2nccn3c(-c4cccc(O)c4)cnc23)CC1,-3.76% (inactive)
21,COc1cc(Nc2nccn3c(-c4cccc(NC(C)=O)c4)cnc23)cc(OC)c1OC,51.5% (active)
22,COc1ccccc1NC1=C/C(=N/S(=O)(=O)c2ccc(F)cc2)c2ccccc2C1=O,-21.4% (inactive)
23,CC1=C(C#N)C(c2ccc(Cl)cc2Cl)C2=C(CC(c3ccccc3)CC2=O)N1 (stereo not drawn),11.3% (inactive)
24,CC(C)[C@@H](CO)Nc1ccc2ncc(-c3ccccc3F)n2n1,57.3% (active)

row,SMILES,inhibition
1,N#CC1=C(SCC(=O)OCc2ccccc2)NC(=O)CC1c1ccc(F)cc1 (stereo not drawn),6.22% (inactive)
2,CN1CCN(c2ccc(NC(=O)c3cc(Br)cc(Br)c3O)cc2Cl)CC1,68% (active)
3,CCn1c(=O)c2ccccc2n2c(SCC(=O)N(C)C3CCCCC3)nnc12,-7.16% (inactive)
4,O=C(NCc1ccc(F)cc1)c1nc2c(nnn2Cc2ccc3c(c2)OCO3)c(=O)[nH]1,-15.6% (inactive)
5,CCOC(=O)N1CCc2c(sc(NC(=O)c3ccc([N+](=O)[O-])s3)c2C#N)C1,3.38% (inactive)
6,O=C(NCCc1ccccc1)c1ccc(OC2CCN(C(=O)C3CCCO3)CC2)cc1 (stereo not drawn),40.4% (active)
7,CCOc1cc(-c2nc3sc4c(c3c(=O)[nH]2)CCCC4)cc(Br)c1OCc1ccccc1F,-1.86% (inactive)
8,O=C(CNC1=NCCCCC1)c1ccc(-c2ccccc2)cc1,-23.5% (inactive)
9,Cc1ccc(N2CC(O)=C(c3nc4ccccc4n3C)C2=N)cc1C,-5.77% (inactive)
10,c1ccc(N2CCN(c3nc(NCc4nc5ccccc5[nH]4)c4ncn(-c5ccsc5)c4n3)CC2)nc1,68% (active)
11,CC(=O)N1CCN(Cc2nc(-c3ccc(Cl)cc3)cs2)CC1,2.89% (inactive)
12,CC(=O)N(c1cccc(C)c1)C1SC(=O)N(c2cccc(C)c2)C1=O (stereo not drawn),3.53% (inactive)
13,Cc1nc(-c2ccc(NC(=O)c3cccs3)cc2)cs1,48.2% (active)
14,CCC/C=N/NC(=O)c1ccc(C)cc1C,-15.2% (inactive)
15,COc1ccccc1C(=O)Nc1nc(-c2ccccc2)c(C)s1,-3.33% (inactive)
16,CC(=O)NC1=NN(C(C)=O)C(C)(c2ccc(C)cc2)S1 (stereo not drawn),10.1% (inactive)
17,CC(=O)Nc1cc(-c2nc3cc(C(C)C)ccc3o2)ccc1Cl,-35.8% (inactive)
18,CN(CCC(=O)Nc1cccc(F)c1)Cc1ccccc1,2.01% (inactive)
19,COc1ccc(-c2nc(NCCO)c3ncn(-c4ccsc4)c3n2)cn1,41.7% (active)
20,CCOc1ccc(-c2c(C#N)c(N)nc(OC)c2C#N)cc1,-17.1% (inactive)
21,COc1ccc(-n2nc3c(c2NC(=O)c2cc([N+](=O)[O-])ccc2Cl)CS(=O)C3)cc1 (stereo not drawn),41.9% (active)
22,CCn1c(SCC(=O)Nc2nc3ccc(OC)cc3s2)nc2cccnc21,3.19% (inactive)
23,COCCNc1c(C(C)Cc2ccc3c(c2)OCO3)nc2cnccn12 (stereo not drawn),-1.93% (inactive)
24,O=S(=O)(Nc1cccc2cccnc12)c1ccc(S(=O)(=O)N2CCCCC2)cc1,23.6% (inactive)

row,SMILES,inhibition
1,COCC1CCN(C(=O)c2cc(COc3ccc4ncccc4c3)on2)C1 (stereo not drawn),30.8% (inactive)
2,CCCNC1=C(c2ccc(OC)cc2)C(=O)c2ccccc21,-14.6% (inactive)
3,O=C(NCCN1CCCCC1CO)c1ccc(OC2CCN(C(=O)C3CC3)CC2)cc1 (stereo not drawn),1.44% (inactive)
4,CCN(CC)S(=O)(=O)c1ccc(N2CCc3ccccc32)c([N+](=O)[O-])c1,-8.71% (inactive)
5,c1ccc(Cn2cc(-c3cnn4c(NCCCN5CCOCC5)ccnc34)cn2)cc1,-1.52% (inactive)
6,COc1cccc(NC(=O)CSc2nnc(-c3ccc(F)cc3)c(-c3ccc(F)cc3)n2)c1,16.5% (inactive)
7,COc1ccc(C2CC(C(F)(F)F)n3ncc(C(=O)N4CCN(c5cccc(Cl)c5)CC4)c3N2)cc1OC (stereo not drawn),-6.74% (inactive)
8,COc1ccc(N=C2SC(C(=O)Nc3ccc(C)cc3C)CC(=O)N2CCc2ccc(OC)c(OC)c2)cc1 (stereo not drawn),9.84% (inactive)
9,Cc1noc(/C=C/N(C)C)c1S(=O)(=O)N1CCC(C(=O)N2CCCC2)CC1,-1.15% (inactive)
10,Nc1nc(=O)n(C2OC(CO)C(O)C2O)cc1Br (stereo not drawn),5.2% (inactive)
11,CC(=O)C(C)(C)OC(=O)Nc1nccs1,4.65% (inactive)
12,CCOc1ccc(C2C(C#N)=C(N)N(c3cccc([N+](=O)[O-])c3)C3=C2C(=O)CC(C)(C)C3)cc1 (stereo not drawn),-5.19% (inactive)
13,COc1ccccc1NC(=O)COC(=O)C(C)N1C(=O)C(=O)c2ccccc21 (stereo not drawn),13.1% (inactive)
14,CC1=C(C(=O)OCc2ccccc2)C(c2ccccc2F)CC(=O)N1 (stereo not drawn),0.13% (inactive)
15,CCOC(=O)c1cnc2c(Cl)c(Cl)ccc2c1NCCN(C)C,-5.54% (inactive)
16,CC1=C(C(=O)OCc2ccccc2)C(c2cccc(I)c2)C2=C(CC(C)(C)CC2=O)N1 (stereo not drawn),6.12% (inactive)
17,c1ccc(Nc2nc(Nc3ncccn3)nc3c2ncn3-c2ccccc2)cc1,-25.3% (inactive)
18,COc1cccc(N2C(=O)C3C4C=CC(C5CC45)C3C2=O)c1 (stereo not drawn),-3.66% (inactive)
19,COc1ccccc1NC(=O)Cn1cnc2sc(C(=O)Nc3ccc(F)cc3Cl)c(C)c2c1=O,10.1% (inactive)
20,CCc1nc(SCC(=O)Nc2nc(C)c(C)s2)c2ccccc2n1,5.48% (inactive)
21,CNC(=O)c1ccccc1Nc1nc(Nc2ccc(-n3cnc(-c4ccc(C)nc4)n3)cc2)ncc1Cl,8.52% (inactive)
